Source: PubChem BioAssay (National Center for Advancing Translational Sciences (NCATS))
Pf growth 48h – Primary qHTS for delayed death inhibitors of the malarial parasite plastid, 48 hour incubation; actives 5.9% (n = 310,000); Potency, µM (highest dose often 28.7 µM), inactives show at the top dose activity change, negative = inhibition, actives largely listed as inhibitors; P. falciparum luciferase growth in erythrocytes, 48 h; note: potency is the fitted concentration of half-maximal effect; % is set by controls: 0 for no effect and ±100 for the full control effect
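Luciferase-expressing P. falciparum in infected erythrocytes (2% hematocrit, 0.1% parasitemia final) in RPMI 1640/0.5% Albumax were exposed to compound for 48 hours at 37 C, 5% CO2; growth read as luminescence.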
Pf growth 96h – Primary qHTS for delayed death inhibitors of the malarial parasite plastid, 96 hour incubation. P. falciparum luciferase reporter growth, 96 h. Potency, µM (top dose mostly 28.7 µM), for the others: top-dose activity change, negative = inhibition, usual class: inhibitors. actives 6.9% (n = 320,000). AID 504834, 2011; note: potency is the fitted concentration of half-maximal effect; % is set by controls: 0 for no effect and ±100 for the full control effect
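Readout is luminescence from an integrated firefly luciferase in P. falciparum. Red cells, 2% hematocrit and 0.05% parasitemia final, were cultured with compound through two parasite generations (96 hours) at 37 C, 5% CO2.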
Cycloheximide cs – Cycloheximide Counterscreen for Small Molecule Inhibitors of Shiga Toxin; cell reporter, cycloheximide protein synthesis inhibition counterscreen; max response, %; actives 12% (n = 300,000); in the data active = max response mostly above about 13%, no sharp cut-off; inactive = mostly below about 14%; note: read at 38.3 µM for the half of the compounds with a filed dose; 0% is about no effect
Shiga inhibitor – A qHTS for Small Molecule Inhibitors of Shiga Toxin; Vero cells, Shiga toxin protein synthesis inhibition reporter; inhibition, % at 38.7 µM; actives 9.2% (n = 290,000); AID 2315, 2010; in the data active = inhibition mostly above about 28%, no sharp cut-off; inactive = mostly below about 43%; note: 0% is about no effect
NS1 inh – qHTS Assay for Inhibitors of Influenza NS1 Protein Function; actives 0.4% (n = 270,000); Potency, µM (highest dose often 46.1 µM), for inactives: top-dose activity, positive = more growth; AID 2326, 2010; calls by dose curve; note: potency is the fitted concentration of half-maximal effect; actives are rising curves; nearly all actives have a fitted effect of over 50% in size
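Growth recovery, yeast-based: influenza A NS1 expressed in S. cerevisiae causes slow growth, and suppressors are detected by OD600. The parent strain without NS1 is used as positive control.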
Starred values were filed as active, the others as inactive; i = inactive; ? = inconclusive; nt = not tested or not shown; ! = a repeat was not active. Most compounds without a hit are left out; they make up all but 21% or so of the library. Unless noted, calls come from the whole dose curve; as a rule, active = well fitted inhibition curve with a large enough effect; inconclusive = small, poorly fitted or top-dose-only effect, or another doubt; inactive = no such curve, though single readings can be large or run the other way.

SMILES	Pf growth 48h	Pf growth 96h	Cycloheximide cs	Shiga inhibitor	NS1 inh
CC1=C(C(=O)OCCNC(=O)c2ccccc2O)C(c2ccccc2[N+](=O)[O-])C(C(=O)OCC2CCCO2)=C(C)N1 (stereo unspecified)	?	5.2µM*	-5	-14	19%
CCc1nc2ccc(C(=O)NCCc3ccc(OC)c(OC)c3)cc2nc1CC	-11%	?	-6	3	-7%
Cc1cccnc1CN1CCN(C(=O)CCc2nnc(CCc3ccccc3)o2)CC1	15%	?	25*	74*	-3%
COc1ccc(/C=C2\SC(=O)N(CC(=O)NN3CCN(C)CC3)C2=O)cc1OC	63%	26%	-2	-5	-6%
O=C(c1cnn2c(C(F)F)cc(-c3ccccc3)nc12)N1CCN2CCCC2C1 (stereo unspecified)	?	nt	-2	-5	0%
O=c1c2ccccc2cnn1-c1nc2ccccc2[nH]1	-31%	-41%	-10	-35	nt
O=C(CCS(=O)(=O)c1ccccc1)Nc1nc2cc3c(cc2s1)OCCO3	-36%	5.2µM*	45*	90*	2%
O=C1c2cccnc2C(=O)N1Cc1ccc2c(c1)OCO2	1%	24%	3	-5	-22%
O=C1CC(c2ccc3c(c2)OCCO3)Oc2ccccc21 (stereo unspecified)	202%	191%	52*	80*	-10%
COc1ccc(C2=NN(C(=O)CCC(=O)O)C(c3ccc(OC)cc3)C2)cc1 (stereo unspecified)	-9%	?	-2	7	13%
C=C(C)C1CC=C(C)/C(=N/NC(=O)c2cccs2)C1 (stereo unspecified)	90%	85%	22*	77*	1%
CC(=O)Oc1ccc2c(C)cc(=O)oc2c1C(=O)c1ccccc1	1%	18%	-4	-15	-4%
Cc1ccccc1Cc1c(C)nc2c(C(=O)N3CCN(Cc4ccc5c(c4)OCO5)CC3)cnn2c1C	nt	nt	nt	nt	-19%
COc1ccccc1C(=O)Nc1ccc(C(=O)N2CCCCC2)cc1	-25%	6%	13*	-1	-5%
Cc1cccc(N(C(=O)CNC(=O)c2ccco2)C(C(=O)NC2CCCC2)c2cccnc2)c1 (stereo unspecified)	14%	4.1µM*	-4	2	-10%
CN(C)C(CNC(=O)CSc1nc2sc3c(c2c(=O)n1C)CCCC3)c1ccccc1 (stereo unspecified)	?	12µM*	nt	nt	nt
COc1ccc(NC(=O)c2ccc(=O)[nH]c2)cc1S(=O)(=O)N1CCOCC1	9%	5%	nt	nt	nt
O=C(Nc1ccccc1F)c1ccc2snnc2c1	0%	-7%	38*	60*	-18%
CCOc1ccc2c(c1)sc(=NC(=O)C1CC1)n2C	?	?	39*	62*	-30%
O=C1c2ccccc2NC(c2ccc(Cl)cc2Cl)N1O (stereo unspecified)	?	-29%	-5	-16	-71%
O=C(c1ccccc1Cc1ccccc1)N1CCN(S(=O)(=O)c2ccccc2)CC1	-28%	?	1	-10	14%
CC1(C)Cc2c(sc(NC(=O)c3ccccc3Cl)c2C(=O)O)CO1	42%	-2%	18	29	-3%
O=C(CN1CCN(S(=O)(=O)c2ccc(F)cc2)CC1)NCC1(N2CCOCC2)CCCCC1	?	-15%	nt	nt	nt
Nc1cc(C2CCCC2)nn1-c1ccccc1	125%	138%	46*	104*	21%
Cc1cccc(-n2cnc3sc(C)c(C)c3c2=O)c1	?	-7%	5	20	-8%
SMILES	Pf growth 48h	Pf growth 96h	Cycloheximide cs	Shiga inhibitor	NS1 inh
Cc1ccc(C(=O)Nc2cccc(C(F)(F)F)c2)cc1Nc1ncnc2nc[nH]c12	13µM*	13µM*	-1	13	8%
O=C(NNC(=O)C12CC3CC(CC(O)(C3)C1)C2)c1csc(N2CCOCC2)n1	6%	-30%	14	-15	-1%
CCCCC(=O)NNC(=S)NC(=O)c1ccc(C)cc1	?	?	22	49*	-72%
CCOC(=O)c1ccc(NC(=O)Cn2cc3c(n2)CCC(C)C3)cc1 (stereo unspecified)	6%	8%	-3	-3	?
COC(=O)c1ccccc1C(=O)c1ccc(OCCN2CCCCC2)cc1	-23%	-21%	nt	nt	nt
COc1ccccc1CNCC(O)Cn1c2ccccc2c2ccccc21 (stereo unspecified)	1.5µM*	2.1µM*	-11	-27	-12%
CC(OC(=O)COc1cccc2c1OC(C)(C)C2)C(=O)Nc1ccc(S(N)(=O)=O)cc1 (stereo unspecified)	-17%	14%	nt	nt	nt
CC1CC(C)CN(S(=O)(=O)c2ccc3c(c2)NC(=O)C(C)C(=O)N3)C1 (stereo unspecified)	27%	-29%	-2	2	-22%
O=C(Nc1ccc(-c2nc3cc(Cl)ccc3c(=O)o2)cc1)c1ccco1	5%	?	-1	-3	8%
C/C(CC(=O)Nc1ccc2c(c1)OCCO2)=N\NC(=O)c1ccccc1Cl	33%	31%	20*	76	-5%
COc1cc(C(=O)N2CCC(n3c(C)nc4cc(F)ccc43)CC2)cc(OC)c1OC	?	-2%	-3	-10	4%
Cc1ccc(NS(=O)(=O)c2cccc(C(=O)Nc3c(C)n(C)n(-c4ccccc4)c3=O)c2)cc1	18%	23%	-2	14	1%
O=C(NCCCN1CCCC1=O)C(=O)NCC1OCCCN1S(=O)(=O)c1cc(F)ccc1F (stereo unspecified)	-2%	9%	1	-8	9%
CCOC(=O)NNc1nncc2ccccc12	-15%	8%	nt	nt	nt
Cc1noc2ncc(C(=O)c3cc(F)ccc3O)cc12	nt	8.3µM*	-1	9	-6%
CC(=O)Nc1ccccc1NC(=O)C/C(C)=N/NC(=O)C(=O)N1CCCCC1	-10%	?	7	-7	-3%
Cc1cc(NC(=O)c2ccc(Br)c(S(=O)(=O)N3CCCC3)c2)no1	10µM*	nt	-1	6	6%
O=C1NC(=O)N(c2ccccc2)C(=O)/C1=C/c1coc2ccc(O)cc2c1=O	-6%	51%	24*	28*	-5%
Cc1nc(-c2ccc(Cl)cc2)sc1C1(C)CC(c2cccnc2)=NO1 (stereo unspecified)	49%	13%	112*	80*	-21%
O=C(Nc1ccc2c(c1)OCO2)c1cnc(Cl)c(Cl)c1	114%	158%	nt	nt	nt
CN(C)/C=N/c1nc(-c2ccc3c(c2)OCO3)cs1	i	404%	53*	178*	4%
CCOc1ccccc1NC(=O)c1ccccc1-c1nc(-c2ccccc2)no1	?	8.3µM*	27*	37	-45%
O=C1OCCN1/N=C/c1ccc([N+](=O)[O-])o1	13µM*!	3.8µM*	-2	14	-9%
CCCN(CCC)S(=O)(=O)c1ccc(C(=O)NNc2nc(-c3ccccc3)c3cc(Br)ccc3n2)cc1	10%	6%	4	-8	?
CCc1c(C)sc(NC(=O)c2cc(-c3ccco3)on2)c1C#N	43%	?	12	2	-5%
CC1CCCCN1C(=O)COc1ccc(S(=O)(=O)N2CCCC2)cc1[N+](=O)[O-] (stereo unspecified)	-26%	12µM*	nt	nt	nt
N#Cc1cc2c(nc1SCc1ccncc1)CCC2	-10%	27%	43*	102*	-18%
